The results in this text go back to PubChem BioAssay AID493175 (National Center for Advancing Translational Sciences (NCATS), 2011).

Inconclusive results are not listed. Values without a mark were called inactive. Calls come from the whole dose curve; as a rule, active = well fitted curve in the direction sought with a large enough effect; inconclusive = small, poorly fitted or top-dose-only effect, or another doubt; inactive = no such curve, though single readings can be large or run the other way.

In this experiment the target is Luciferin 4-monooxygenase (Photinus pyralis) (UniProt P08659). The experiment in a line: miR-21 counterscreen using purified firefly luciferase. The settings on record: purified P. pyralis luciferase, luminescence; series mostly up to 57.5 µM; activity change, negative = inhibition: at the top concentration. The source says: MLPCN Grant: 1 R21 NS059478-01 Assay Provider: Qihong Huang, The Wistar Institute NCGC Assay Overview: MicroRNAs (miRNAs) are endogenously encoded small (~20-25 nucleotides), nonprotein-coding RNAs that are involved in post-transcriptional repression of target messenger RNAs (mRNAs) (Le and Hannon, 2004). Estimated to be involved in the regulation of 30% of all protein-coding mRNAs (Filipowicz et al., 2008), miRNAs play a significant role in many biological processes including cellular differentiation and tissue development (Ghildiyal and Zamore, 2009). […] Compounds active in the miR-21 FLuc assay were clustered using Leadscope and active chemical series were prioritized based on chemical properties, potential for medicinal chemistry optimization, and SAR. Within each chemical series, representative compounds were re-acquired to test for activity in a secondary assay based on the quality of their CRC, efficacy, and potency. This secondary assay to determine if compounds active in the miR-21 FLuc assay were just luciferase inhibitors. Compounds found active in both the miR-21 FLuc and purified FLuc assays are considered as false positives. Keywords: NIH Roadmap, MLPCN, MLSMR, qHTS, miR-21, firefly luciferase, FLuc, miRNA.
Luciferin 4-monooxygenase (Photinus pyralis), sequence (P08659 whole entry, looked up): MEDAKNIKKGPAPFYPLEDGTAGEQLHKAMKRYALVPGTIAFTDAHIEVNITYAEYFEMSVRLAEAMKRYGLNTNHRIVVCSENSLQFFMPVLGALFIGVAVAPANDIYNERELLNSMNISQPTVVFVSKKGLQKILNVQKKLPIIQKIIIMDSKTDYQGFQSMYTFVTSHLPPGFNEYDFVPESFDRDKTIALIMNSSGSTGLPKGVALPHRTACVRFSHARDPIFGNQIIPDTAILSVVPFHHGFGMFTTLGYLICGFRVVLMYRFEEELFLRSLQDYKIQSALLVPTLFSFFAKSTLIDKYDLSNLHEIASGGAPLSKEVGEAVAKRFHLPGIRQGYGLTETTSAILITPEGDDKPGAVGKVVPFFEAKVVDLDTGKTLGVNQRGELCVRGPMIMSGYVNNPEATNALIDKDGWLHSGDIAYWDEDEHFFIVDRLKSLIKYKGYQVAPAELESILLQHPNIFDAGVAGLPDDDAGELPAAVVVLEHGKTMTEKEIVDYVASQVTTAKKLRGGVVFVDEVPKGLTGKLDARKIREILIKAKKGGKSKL
NCGC Assay Protocol Summary: Reagents: 50mM Tris acetate, pH 7.5; 10mM Mg acetate; 10uM D-luciferin (Sigma #L9504); 10uM ATP; 0.01% Tween-20; 0.05% BSA; 10nM P. pyralis luciferase (Sigma #L9506) Control compounds used were two known firefly luciferase inhibitors (compounds (2) and (5) in Auld et al., 2010), and DMSO. Assay Summary: Three microliters containing firefly luciferase substrates in buffer (final concentrations: 50mM Tris acetate, pH 7.5, 10mM Mg acetate, 0.01% Tween-20, 0.05% BSA, 10uM D-luciferin, and 10uM ATP) are dispensed into each well of a Greiner white, solid-bottom 1536-well format plate using a flying reagent dispenser (FRD). These assay plates were then treated with 23nL of compound or DMSO using a Kalypsys pin tool, which allows for delivery of a 6-point interplate titration of each compound to the assay plate (quantitative HTS), with a final compound concentrations ranging from approximately 60 µM to 7pM. One microliter of firefly luciferase in […] Tris-acetate buffer was then delivered by FRD to each well for a final enzyme concentration of 10nM. Luciferase activity was then measured using a ViewLux CCD imager (PerkinElmer), with an average exposure time of 2-30 seconds (2X binning, medium/high gain).
For orientation: Counterscreens check selectivity or assay interference.
For `C[C@]12CC[C@H]3C(=CCc4cc(O)ccc43)[C@@H]1CCC2=O`, the “activity change, negative = inhibition” value was -18.3%.
The value for `COc1ccc(NC(=O)c2ncn(-c3ccccc3)n2)cc1Cl` was -14.2%.
As for `CN(C)c1ccc(CNc2nc(-c3ccco3)nn2S(C)(=O)=O)cc1`, the figure is 1.82%; as for `COCc1cc(C)nc2sc(C(=O)OC(C)C)c(N)c12`, -1.1% [at 2.3 µM].
The value for `Cc1cc(SCC(=O)Nc2nsc(-c3ccc(C(C)(C)C)cc3)n2)nc2ccccc12` was 1.68%.
Take `O=C(CSc1nnc(-c2ccc(Cl)cc2)o1)Nc1ccc(F)cc1`: the “activity change, negative = inhibition” value is -3.58%.
The value for `CCc1nonc1NC(=O)c1oc2ccccc2c1C` was -6.73%.
As to `Cc1ccc(NC(=O)Cn2nnc(-c3nc(-c4ccc(Cl)cc4)no3)c2N)cc1C`, the “activity change, negative = inhibition” value was 1.35%.
As for `O=S(=O)(c1ccc(F)cc1)n1ccc(-c2cnc(-c3ccccc3)s2)n1`, the figure is -19.1%; as for `COc1ccccc1Nc1nn2c(=O)c3ccc(C(=O)NCc4cccs4)cc3nc2s1`, -3.28%; as for `Cc1ccc(-c2nc(NCc3ccco3)n(S(C)(=O)=O)n2)cc1`, 0.606%.
As for `CS(=O)(=O)c1ncc(Cl)c(C(=O)N2CCN(c3cccc(Cl)c3)CC2)n1`, the figure is -18.8%.
As for `COc1cc(Cl)c(C)cc1Nc1c2c(nc3ccccc13)CCC2`, the figure is 2.63%.
Consider `CCC(C)S(=O)(=O)c1oc(-c2cccs2)nc1S(=O)(=O)c1ccccc1` (stereo not given), for which the “activity change, negative = inhibition” value was -12.1%.
Take `Cc1ccc(SCC(=O)Nc2ccc3oc(-c4ccc(F)cc4)nc3c2)cc1`: the “activity change, negative = inhibition” value was -1.61%.
As for `Cc1ccc(-c2nc3cnccn3c2Nc2ccccc2)o1`, the figure is -19.4%; as for `Cc1c(-c2nsc(NC(=O)c3cccs3)n2)nnn1-c1ccc(Cl)cc1`, -6.95%; as for `COc1cccc(NC(=O)CSc2nnc(-c3cccs3)o2)c1`, -3.97%.
The value for `COc1ccc(CCNc2ncnc3c2cnn3-c2cc(Cl)ccc2C)cc1` was 1.58%; that for `Cc1cc(C)n2c(SCc3ccccc3Cl)nnc2n1` was -9.49%.
Regarding `Cc1cccc(N2CCN(c3ncnc4onc(C)c34)CC2C)c1` (stereo not given), the “activity change, negative = inhibition” value was -2.15%.
`CC1=C(c2ccc(C)c(C)c2)S(=O)(=O)N=C1N1CCC(C(=O)NCCc2ccc(Cl)cc2)CC1`: the “activity change, negative = inhibition” value was 9.77%.
As for `Cc1cccc(N2CCN(C(=O)C3CCN(c4ncnc5c4nc4n5CCCCC4)CC3)CC2C)c1` (stereo not given), the figure is -15.3%; as for `COc1nc(Nc2cccc(C(F)(F)F)c2)nc(OC)n1`, -6.49%.
As for `Nc1c(-c2nc(-c3ccccc3Cl)no2)nnn1-c1ccccc1F`, the “activity change, negative = inhibition” value was -14.3%.
The value for `Cc1ccccc1Nc1nc(N)nc(CN(C)c2ccccc2)n1` was 0.346%.
`Cn1c(=O)[nH]c2cc(-c3noc(-c4ccc(F)cc4)n3)ccc21`: the “activity change, negative = inhibition” value was -17.8%.
As for `Cc1c(-c2nc(-c3ccc(C(F)(F)F)cc3)no2)n(C)oc1=O`, the figure is 6.33%.
As for `COc1ccccc1C(=O)n1nc(-c2ccco2)nc1NCc1ccc(Cl)cc1`, the figure is 0.108%.
As for `Cc1ccc(-c2csc(NC(=O)CSc3nc4ccccc4o3)n2)cc1`, the figure is 0.587%; as for `Cc1nnc(SCc2nc(N)nc(Nc3ccccc3)n2)s1`, -25.9%; as for `COc1ccc(C(=O)Nc2nnc(C(C)C)s2)cc1OC`, -16.5%.
Consider `CCCn1c(=O)c2sccc2n2c(CCCC(=O)Nc3ccc(Oc4ccc(Cl)cc4)cc3)nnc12`, for which the “activity change, negative = inhibition” value is -2.62%.
The value for `Cc1cc(C)cc(NC(=O)CSc2nnc(CNC(=O)c3ccco3)o2)c1` was 3.89%.
As for `CCC(Oc1ccccc1F)C(=O)N1CCC(c2nc3ccccc3s2)CC1` (stereo not given), the figure is 3.23%.
As for `COc1ccc(OCC(=O)Nc2ccc(-c3nc4cc(C)c(C)cc4o3)cc2)cc1`, the “activity change, negative = inhibition” value was -0.217%.
As for `CCCCOc1ccccc1CC1C(=O)Nc2ccc(Br)cc21` (stereo not given), the figure is -3.67%; as for `COc1ccc(-n2nnc(-c3nc(-c4cccs4)no3)c2N)cc1OC`, -9.69%; as for `CCC(=O)n1nc(-c2cccnc2)nc1NCc1ccc(F)cc1`, -1.65%.
The value for `Cc1cc(C)c2c(N)c(C(=O)Nc3ccccc3F)sc2n1` was -19.7%.
